Reference: PubChem BioAssay (NCATS)
Values joined by “and” are separate entries in the source; they are usually repeats but may differ in a detail not shown here. Equal values may be shown once. Results filed as inconclusive are left out. Active and inactive are the calls of the source. Unless noted, calls follow the shape of the dose curve; as a rule, active = well fitted curve in the direction sought with a large enough effect; inconclusive = small, poorly fitted or top-dose-only effect, or another doubt; inactive = no such curve, though single readings can be large; an effect the other way counts as inactive or inconclusive.

Key:
[1] = qHTS to identify inhibitors of the type 1 interferon - major histocompatibility complex class I in skeletal muscle: primary screen against the NCATS Mechanism Interrogation Plate v5.0 (MIPE) Libary (AID 1347411); also: nearly all actives have a fitted effect of over 65% in size; also: potency is read from the fitted curve at half-maximal effect;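 as to activity change, negative = inhibition: plate controls were vehicle for no effect and reference inhibitor for full effect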
How it was run: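 HLA-B HiBit myoblasts, dexamethasone-free medium + 4 ng/ml IFN-b, 24 h compound, 11-pt 1:3 from 46 uM final. Readout: Nano-Glo HiBiT lytic luminescence after 10 min lysis, RT.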

[2] = Primary qHTS for inhibitors of nuclear receptor binding SET domain protein 2 (NSD2) in an isogenic RCH-ACV NSD2 p.E1099K mutant (9B) (AID 1645876); also: nearly all actives have a fitted effect of over 70% in size; also: potency is read from the fitted curve at half-maximal effect; as to activity change, negative = viability loss: % is scaled to controls: 0 for no effect and ±100 for the full control effect
[3] = Primary qHTS for inhibitors of nuclear receptor binding SET domain protein 2 (NSD2) in an RCH-ACV wild type WT cells (2C) (AID 1645877); also: nearly all actives have a fitted effect of over 70% in size; also: potency is read from the fitted curve at half-maximal effect; as to activity change, negative = cell killing: % is scaled to controls: 0 for no effect and ±100 for the full control effect
[4] = molecular target: Glutathione peroxidase 1 (Homo sapiens) (UniProt P07203); assay: Primary qHTS Assay for Inhibitors of Recombinant Selenoprotein Glutathione Peroxidase 1 (GPX1) (AID 1845191); also: nearly all actives have a fitted effect of over 65% in size
Glutathione peroxidase 1 (Homo sapiens), sequence (P07203 whole entry, looked up): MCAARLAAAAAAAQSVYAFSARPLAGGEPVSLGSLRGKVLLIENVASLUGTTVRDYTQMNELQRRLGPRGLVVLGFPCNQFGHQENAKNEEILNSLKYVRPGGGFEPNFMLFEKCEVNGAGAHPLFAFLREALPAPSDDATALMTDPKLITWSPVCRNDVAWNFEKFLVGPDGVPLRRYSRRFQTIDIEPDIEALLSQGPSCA
How it was run: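 GPX1 10 nM, GR 100 nM, GSH 1 mM, NADPH 0.5 mM, CHP 0.5 mM (final). 30-min cpd preincubation, RT. Ex340/Em450 read t=0, t=15 min.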

[5] = qHTS drug screen for cell cycle checkpoint inhibitors in PARPi-resistant BRCA-mutant ovarian cancer cell lines. (AID 1963452; calls by dose curve; also: potency is read from the fitted curve at half-maximal effect); details: PEO1/OlaR viability, CellTiter-Glo luminescence, 96 h; for Z-AUC: stronger effect = lower value
How it was run: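 PEO1, PEO4 and PEO1/OlaR ovarian cancer cells, 600 per well, exposed 96 h at 37C to a dilution series. Viability read by CellTiter-Glo luminescence, normalized to DMSO and empty wells; activity summarized as Z-AUC.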

[6] = molecular target: Phospholipid hydroperoxide glutathione peroxidase GPX4 (Homo sapiens) (UniProt P36969); assay: Primary qHTS Assay for Inhibitors of Recombinant Selenoprotein Glutathione Peroxidase 4 (GPX4) (AID 1845192); details: outcome: dose series up to 50 µM unless noted; also: nearly all actives have a fitted effect of over 65% in size
Phospholipid hydroperoxide glutathione peroxidase GPX4 (Homo sapiens), sequence (P36969 whole entry, looked up): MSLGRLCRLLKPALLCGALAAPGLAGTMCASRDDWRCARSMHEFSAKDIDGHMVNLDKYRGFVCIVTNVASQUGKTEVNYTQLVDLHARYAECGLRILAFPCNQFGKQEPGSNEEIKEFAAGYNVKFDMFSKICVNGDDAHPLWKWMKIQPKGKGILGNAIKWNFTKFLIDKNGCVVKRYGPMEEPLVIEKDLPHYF
How it was run: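 qHTS, GR-coupled: GPX4 200 nM + cpd 30 min RT → GSH 1 mM, NADPH 0.5 mM, GR 100 nM → CHP 0.5 mM start; fluor 340/450 at t0 and t15 min; no-enzyme wells as control.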

[7] = measured here: PEO1 parental Z-AUC

| Structure (SMILES) | Potency [1] | Potency [2] | Potency [3] | Potency [4] | Z-AUC [5] | Z-AUC [5, 7] | Z-AUC ([5]; measured here: PEO4 Z-AUC) | activity change, negative = inhibition [1] | activity change, negative = viability loss [2] | activity change, negative = cell killing [3] | outcome [4] | Potency [5] | Potency [6] |
| --- | --- | --- | --- | --- | --- | --- | --- | --- | --- | --- | --- | --- | --- |
| Cc1ccc(-c2nc(N)nc3c2nnn3Cc2cccc(CO[C@H]3CCOC3)n2)o1 | inactive | inactive | inactive | inactive | -1.33 (inactive) | -0.982 | -1.11 |  |  |  |  |  |  |
| O=C(O)c1ccccc1-c1ccc(/C=c2\sc3nc4cc(Br)cnc4n3c2=O)o1 | inactive | inactive | inactive | inactive | -0.492 (inactive) | -0.865 | -0.895 |  |  |  |  |  |  |
| CC(C)n1cc(-c2ccc3c(c2)N(C)CC3)c2c(NS(=O)(=O)c3ccn(C)n3)ccnc21 | inactive | inactive | inactive | inactive | 1.52 (inactive) | 0.948 | 0.671 |  |  |  |  |  |  |
| CN[C@@H](C)C(=O)N[C@H](C(=O)N1CCC[C@H]1C(=O)Nc1sc(-c2ncco2)nc1-c1ccccc1)C1CCCCC1 | inactive | inactive | inactive | inactive | 1.87 (inactive) | 0.246 | 0.302 |  |  |  |  |  |  |
| O=C(C[C@@H]1C/C=C\CCC(=O)O[C@H](c2ccccc2)CNC1=O)NCc1ccc(Cl)cc1 | inactive | inactive | inactive | inactive | -0.618 (inactive) | 0.123 | -0.716 |  |  |  |  |  |  |
| CN1CCN(C(=O)[C@H]2[C@@H](C(=O)O)[C@H]3CC[C@@H]2O3)CC1 |  |  |  |  | 0.39 (inactive) | 0.568 | 0.663 | -7.67% [at 8.44 µM] (inactive) | 9.83% [at 9.23 µM] (inactive) | 4.4% [at 9.23 µM] (inactive) | inactive [at 9.52 µM] |  |  |
| CC1Cc2ccccc2N1C(=O)Cc1nc(N2CCOCC2)cc(=O)[nH]1 (stereo not given) | inactive | 5250 nM (active) | 4680 nM (active) | inactive | -1.34 (inactive) | -0.404 | -0.574 |  |  |  |  |  |  |
| O=C(O)C[C@H]1CCc2c1[nH]c1ccc(OCc3ccc(C4CCCC4)c(C(F)(F)F)c3)cc21 | inactive | inactive | inactive | inactive | 1.56 (inactive) | 0.981 | 0.948 |  |  |  |  |  |  |
| CC1=NN(c2ccc(C(=O)O)cc2)C(=O)/C1=C/c1ccc(-c2cc(C)c(C)cc2[N+](=O)[O-])o1 | inactive | inactive | inactive | inactive | 0.0308 (inactive) | 0.127 | -0.0936 |  |  |  |  |  |  |
| O=C1NC(=O)/C(=C\c2ccc(-c3ccc(F)cc3)o2)S1 | inactive | inactive | inactive | inactive | 0.0775 (inactive) | 0.696 | 0.899 |  |  |  |  |  |  |
| C/C=C1\NC(=O)[C@H]2CSSCC/C=C\[C@H](CC(=O)N[C@H](C(C)C)C(=O)N2)OC(=O)[C@H](C(C)C)NC1=O | 10.4 nM (active) | 7.4 nM (active) | 6.6 nM (active) | inactive |  | -3.43 | -3.56 |  |  |  |  | 4.9 nM (active) |  |
| COc1cccc(-c2c(C)n(Cc3c(F)cccc3C(F)(F)F)c(=O)n(C[C@H](NCCCC(=O)O)c3ccccc3)c2=O)c1F | inactive | inactive | inactive | inactive | 1.28 (inactive) and 1.27 (inactive) | 0.714 and 0.439 | 0.863 and 0.647 |  |  |  |  |  |  |
| O=C(O)CNC(=O)c1nc(Cl)c2ccccc2c1O | inactive | inactive | inactive | inactive | -0.321 (inactive) | -0.207 | -0.202 |  |  |  |  |  |  |
| COc1cc(OCc2cccc(-c3ccccc3)c2C)cc(OC)c1CN1CCCC[C@H]1C(=O)O | inactive | inactive | inactive | inactive | -0.024 (inactive) | -0.135 | -0.37 |  |  |  |  |  |  |
| COc1cc(OC)c(/C=C/S(=O)(=O)Cc2ccc(OC)c(OP(=O)(O)O)c2)c(OC)c1 | inactive | 37.2 nM (active) | 33.2 nM (active) | inactive |  | -2.04 | -2.09 |  |  |  |  | 49 nM (active) |  |
| COc1ccc2[nH]c3c(c2c1)CCN[C@]31CS[C@@H]2c3c(OC(C)=O)c(C)c4c(c3[C@H](COC1=O)N1[C@@H]2[C@H]2c3c(cc(C)c(OC)c3O)C[C@@H]([C@@H]1O)N2C)OCO4 | 53.5 nM (active) | 1.7 nM (active) | 1.7 nM (active) |  |  | -2.79 | -2.86 |  |  |  | inactive [at 9.52 µM] | 31.7 nM (active) |  |
| CC(=O)N[C@H]1[C@H](O[C@@H]2c3ccc(c(Cl)c3)Oc3cc4cc(c3O[C@@H]3O[C@H](CO)[C@@H](O)[C@H](O)[C@H]3NC(=O)CCCCCCCC(C)C)Oc3ccc(cc3Cl)C[C@H]3NC(=O)[C@H](N)c5ccc(O)c(c5)Oc5cc(O)cc(c5)[C@H](NC3=O)C(=O)N[C@H]4C(=O)N[C@H]3C(=O)N[C@@H]2C(=O)N[C@@H](C(=O)O)c2cc(O)cc(O[C@H]4O[C@H](CO)[C@@H](O)[C@H](O)[C@@H]4O)c2-c2cc3ccc2O)O[C@H](CO)[C@@H](O)[C@@H]1O | inactive | inactive | inactive |  | 0.721 (inactive) | 0.652 | 1.05 |  |  |  |  |  | inactive |
| COc1ccc(CNC(=O)c2cc(-c3cncc(Cl)c3)cnc2-c2ccccn2)nc1OC | inactive | inactive | inactive | inactive | 0.765 (inactive) | 0.872 | 1.32 |  |  |  |  |  |  |
| C[C@@H]1CC(=O)Nc2cccc(-c3ccc4c(c3)c(-c3cnn(C)c3)nn4C)c2N1 | inactive | 742 nM (active) | 662 nM (active) | inactive | 1.34 (inactive) | 1.02 | 1.12 |  |  |  |  |  |  |
| COc1cc2c3c(n(CCCn4ccnc4)c(=O)c2cc1OC)-c1cc2c(cc1C3=O)OCO2 | inactive | 10.5 nM (active) | 13.2 nM (active) | inactive |  | -2.51 | -1.77 |  |  |  |  | 7.8 nM (active) |  |
